Laboratory results reported in PubChem BioAssay (EPA / NIEHS).
Calls of active or inactive are those of the source. Rule for the calls: active = hit-call score of the fitted dose curve at least 0.9, where 1 is the maximum; inactive = score below 0.9.

Test: ATG_ERE_CIS: Attagene CIS-FACTORIAL HepG2 Assay for Estrogen Response Element (ERE) (AID 2282940)
Details: HepG2 ERE cis-reporter, Attagene RNA transcript; actives raise or lower the signal
Procedure: ATG_CIS is a cell-based, multiplexed-readout assay that uses HepG2, a human liver cell line, with measurements taken at 24 hours after chemical dosing in a 24-well plate.ATG_ERE_CIS is one of 52 assay component(s) measured or calculated from the ATG_CIS assay. It is designed to make measurements of mRNA induction, a form of inducible reporter, as detected with fluorescence intensity signals by Reverse transcription polymerase chain reaction (RT-PCR) and Capillary electrophoresis technology.Data from the assay component ATG_ERE_CIS was analyzed into 1 assay endpoint. This assay endpoint, ATG_ERE_CIS, was analyzed with bidirectional fitting relative to DMSO as the negative control and baseline of activity. Using a type of inducible reporter, measures of mRNA for gain or loss-of-signal activity can be used to understand the reporter gene at the transcription factor-level as they relate to the gene ESR1. Furthermore, this assay endpoint can be referred to as a primary readout, because this assay has produced multiple assay endpoints where this one serves a reporter gene function. To generalize the intended target to other relatable targets, this assay endpoint is annotated to the nuclear receptor intended target family, where the subfamily is steroidal.
Human liver HepG2 cells are transiently transfected with multiple reporter transcription units (MRTUs) in 6-well plates using FuGene 6 reagent (Roche; 3 ml FuGene/1 mg DNA). The MRTU constructs are regulated by a cis-regulating element (promoter). […] A major difference between the CIS and TRANS system is that in CIS activities of endogenous TFs are measured, whereas the TRANS assay evaluates changes in activities of exogenous, chimeric NR-Gal4 proteins. […] At the end of 24 hour incubation, total RNA was isolated using TriZol reagent (Invitrogen). The isolated RNA is then reverse-transcribed using oligo(dT) primer and Mo-MLV reverse transcriptase (Invitrogen) with DNAse I (Ambion) treatment for 30 min. The one-tenth of the produced cDNA was amplified by PCR using Taq DNA polymerase (Invitrogen) and two reporter sequence-specific primers. The PCR products were fluorescently labeled by primer extension with 6-arboxyfluorescein (6-FAM) 5'-labeled reporter sequence-specific primer (2 min at 95 C, 20 s at 68 C and 10 min at 72 C) and these products were digested with 5U of HpaI (New England Biolabs) for 2h at 37 C. The fragments were purified using Qiaquick PCR columns (Qiagen), analyzed on an ABI 3130xL genetic analyzer (Applied Biosystems) with peak positions identified by using a set of X-rhodamine (ROX)-labeled MapMarker1000 molecular weight standards (BioVentures). The raw capillary electrophoresis data was processed using Attagraph software (Attagene).

| Compound | AC50 | outcome |
| --- | --- | --- |
| Clc1ccc(C2(Cn3cncn3)CC(Br)CO2)c(Cl)c1 (stereo not given) | 2.54 µM (active) |  |
| CC(C)(c1ccc(OCC2CO2)cc1)c1ccc(OCC2CO2)cc1 (stereo not given) |  | inactive |
| Nc1ccc(-c2ccc(N)c(Cl)c2)cc1Cl | 3.86 µM (active) |  |
| O=[N+]([O-])c1c(Cl)c(Cl)cc(Cl)c1Cl |  | inactive |
| Fc1ccc(C2(Cn3cncn3)OC2c2ccccc2Cl)cc1 (stereo not given) |  | inactive |
| CC(=[OH+])/C=C(/C)[O-].CC(=[OH+])/C=C(/C)[O-].CC(=[OH+])/C=C(/C)[O-].[Fe] |  | inactive |
| C=CC(=O)OCCCCCC(C)C |  | inactive |
| CCOP(=S)(OCC)Oc1nc(Cl)c(Cl)cc1Cl | 27.5 µM (active) |  |
| CN(C)P(=O)(N(C)C)N(C)C |  | inactive |
| CCNc1nc(NC(C)(C)C)nc(SC)n1 |  | inactive |
| Oc1ccc(-c2ccccc2)cc1 | 2.15 µM (active) |  |
| COc1cccc(C=O)c1 |  | inactive |
| Nc1ccc(N=Nc2ccc(-c3ccc(N=Nc4c(S(=O)(=O)O)cc5cc(S(=O)(=O)O)c(N=Nc6ccccc6)c(O)c5c4N)cc3)cc2)c(N)c1 | 24.8 µM (active) |  |
| CC(=O)C=C(C)C |  | inactive |
| [O-][Cl+2]([O-])O |  | inactive |
| C[C@H]1CCCC(=O)CCC/C=C/c2cc(O)cc(O)c2C(=O)O1 | 0.00291 µM (active) |  |
| CCOP(=O)(CN(CCO)CCO)OCC |  | inactive |
| ClCc1cccnc1 |  | inactive |
| Cl/C=C\C[N+]12CN3CN(CN(C3)C1)C2 |  | inactive |
| CCC(=O)c1ccccc1 |  | inactive |

| Compound | AC50 | outcome |
| --- | --- | --- |
| O=CC=O |  | inactive |
| Cl/C=C/Cl |  | inactive |
| CC1CN1P(=O)(N1CC1C)N1CC1C (stereo not given) |  | inactive |
| O=Cc1cccc(Oc2ccccc2)c1 |  | inactive |
| CCOP(OCC)OCC |  | inactive |
| COc1cc2c(cc1OC)[C@@]13CCN4CC5=CCO[C@H]6CC(=O)N2[C@H]1[C@H]6[C@H]5C[C@H]43 |  | inactive |
| CC(C)C1CCC(Cc2ccc(Cl)cc2)C1(O)Cn1cncn1 (stereo not given) |  | inactive |
| Cc1ccc2ccccc2c1C |  | inactive |
| COc1ccc(OC)c(C=O)c1 |  | inactive |
| O=C(Cl)c1ccc(Cl)cc1 |  | inactive |
| O=[N+]([O-])c1ccc(O)c([N+](=O)[O-])c1 |  | inactive |
| CN(CCCC(=O)c1cccnc1)N=O |  | inactive |
| NC(=O)O |  | inactive |
| CCCCOCCOC(C)=O |  | inactive |
| CC(=[OH+])/C=C(/C)[O-].CC(=[OH+])/C=C(/C)[O-].CC(=[OH+])/C=C(/C)[O-].[Al] |  | inactive |
| OCC(O)CCl (stereo not given) |  | inactive |
| CCN(CC)C(=O)Cl | 27.7 µM (active) |  |
| ClCc1ccccn1 |  | inactive |
| N#CCCO |  | inactive |
| c1cc[c]([Hg][c]2ccccc2)cc1 |  | inactive |
